# Test results reported in the supplement of paper PMC6555819.
# Assays:
# Assay in all cases: PBM binding z-score (relative to random genomic background probes); higher = stronger binding; sequences stand for … in GC…GCGATTGACAGCGTAGAATGAAGG
# [1] = system: FXR:RXRa (NR concentration 270 nM, RXRa partner concentration 90 nM)
# Method in brief: (§1)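 Scanned fluorescence from custom Agilent 4×180K protein-binding microarrays was regression-normalized. Binding z-scores use random background probes as reference. Ligand-free nuclear receptor dimers were incubated on the arrays for 1 h and detected with antibodies against each partner (one per run).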
# [2] = system: LXRa:RXRa (NR concentration 270 nM, RXRa partner concentration 90 nM)
# Method in brief: as §1
# [3] = system: LXRa homodimer (NR concentration 270 nM)
# Method in brief: as §1
# [4] = system: LXRb:RXRa (NR concentration 270 nM, RXRa partner concentration 90 nM)
# Method in brief: as §1
# [5] = system: LXRb homodimer (NR concentration 270 nM)
# Method in brief: as §1
# [6] = system: PPARa:RXRa (NR concentration 270 nM, RXRa partner concentration 90 nM)
# Method in brief: as §1
# [7] = system: PPARg:RXRa (NR concentration 180 nM, RXRa partner concentration 90 nM)
# Method in brief: as §1
# [8] = system: PPARg:RXRa 270nM:90nM, anti-RXR (NR concentration 270 nM, RXRa partner concentration 90 nM)
# Method in brief: as §1
# [9] = system: PPARg:RXRa 30nM:10nM, anti-RXR (NR concentration 30 nM, RXRa partner concentration 10 nM)
# Method in brief: as §1
# [10] = system: PPARg:RXRa 90nM:30nM, anti-RXR (NR concentration 90 nM, RXRa partner concentration 30 nM)
# Method in brief: as §1
# [11] = system: PPARg:RXRa DBDmut IVT, anti-RXR (DBD mutation: RXRa K156A/R161A, NR concentration 270 nM, RXRa partner concentration 90 nM)
# Method in brief: as §1
# [12] = system: PPARg:RXRa IVT, anti-PPARg (NR concentration 270 nM, RXRa partner concentration 90 nM)
# Method in brief: as §1
# [13] = system: PPARg DBDmut:RXRa IVT, anti-PPARg (DBD mutation: PPARg1 K132A/R137A, NR concentration 270 nM, RXRa partner concentration 90 nM)
# Method in brief: as §1
# [14] = system: PPARg DBDmut IVT, anti-PPARg (DBD mutation: PPARg1 K132A/R137A, NR concentration 270 nM)
# Method in brief: as §1
# [15] = system: PPARg homodimer (NR concentration 180 nM)
# Method in brief: as §1
# [16] = system: PXR:RXRa (NR concentration 270 nM, RXRa partner concentration 90 nM)
# Method in brief: as §1
# [17] = system: PXR homodimer (NR concentration 270 nM)
# Method in brief: as §1
# [18] = system: RARa:RXR (NR concentration 270 nM, RXRa partner concentration 90 nM)
# Method in brief: as §1
# [19] = system: RARa homodimer (NR concentration 270 nM)
# Method in brief: as §1
# [20] = system: RARb:RXRa (NR concentration 270 nM, RXRa partner concentration 90 nM)
# Method in brief: as §1
Sequence,PBM binding z-score [1],PBM binding z-score [2],PBM binding z-score [3],PBM binding z-score [4],PBM binding z-score [5],PBM binding z-score [6],PBM binding z-score [7],PBM binding z-score [8],PBM binding z-score [9],PBM binding z-score [10],PBM binding z-score [11],PBM binding z-score [12],PBM binding z-score [13],PBM binding z-score [14],PBM binding z-score [15],PBM binding z-score [16],PBM binding z-score [17],PBM binding z-score [18],PBM binding z-score [19],PBM binding z-score [20]
CCTCGGAGGACAGCAGGAGGTCAGAGCTGCCAGA,0.706,1.02,0.292,0.728,-0.764,1.48,-0.245,-0.0312,-1.08,-0.248,-0.448,-0.212,-1.03,-2.54,1.7,1.55,0.245,1.79,0.518,2.62
AGTCAAAGTGCAGGACGAGGTAACGTAAAGCACG,-0.105,-0.155,-0.419,-0.641,-0.89,0.169,1.06,1.03,0.301,0.389,-0.506,0.274,-0.356,-0.388,-0.0962,-0.156,-0.256,0.784,-0.657,1.15
ACTAGTTGGTCAGCTGCGGTCACACACAATTCGG,0.216,0.737,1.43,0.671,0.37,0.527,0.606,0.528,-0.0871,0.128,1.11,1.54,0.929,0.572,0.275,1.27,0.281,1.42,0.564,2.26
TAGCCTAGGTCATTCAGGGGCGAGTATAGAAAGC,5.04,5.21,0.875,3.77,1.13,3.69,2.21,2.4,0.501,1.61,1.58,3.05,0.363,0.38,1.3,4.17,-0.00215,3.55,0.172,3.89
TCTTGTAGATCAGCAGGTTAAGAATGCTGGCCAA,-0.0205,0.0347,-0.38,0.151,-0.573,0.607,-0.224,1.26,2.68,2.04,1.36,0.428,-0.195,-0.491,0.12,0.00264,-0.0255,0.239,-0.0617,0.12
CCTGCTGGGTCATGGTCAGCTAATCTACAGTATG,2.47,1.59,-0.658,1.42,-0.697,3.32,1.97,2.53,0.317,1.69,2.64,2.73,-0.296,0.15,0.949,1.24,-0.638,2.02,-0.488,3.35
CCGACTGGGGCAGAAAGGTTACCCTACCATCCGG,0.191,0.465,-0.126,0.448,-1.02,1.5,1.17,2.33,0.336,1.78,1.23,1.93,-1.08,-1.51,0.207,0.618,-0.304,1.34,-0.533,1.73
AGAAGGAGGTTATTAAGATCAGGGAATTGCGGTC,1.12,1.36,0.522,1.46,0.654,2.01,1.01,1.31,0.314,0.827,2,1.6,0.512,-0.349,1.37,1.2,1.24,0.985,1.65,1.26
ATCGAAAGGTCGACTAGGTGAGTATACACCGTTT,4.12,3.17,0.302,2.94,0.797,4.24,2.56,3.24,1.06,2.34,0.845,2.25,0.674,1.34,0.62,2.73,0.165,3.24,0.35,3.72
AAGACAGGGTCATCGTAGGCCAGAGTACGCACAG,7.28,5.76,0.0665,4.06,0.0441,6.02,5.91,5.77,2.38,3.94,1.48,2.99,0.884,0.174,1.25,4.95,0.0301,4.92,0.453,4.23
CGTCCAAGGTCATAGGAGGTCAGTGCAGACAGAT,7.64,7.34,5.11,6.24,1.16,5.7,5.88,5.67,2.19,4.56,3.55,4.57,0.589,1.49,4.86,6.81,4.62,6.21,2.75,5.33
TCTTGTAGATCAAGCAGGGTAAGAAAGCCTGAGT,0.561,-0.0537,-0.634,0.0919,-0.511,0.15,-0.37,1.08,2.34,1.6,1.7,0.481,-0.108,-0.000734,-0.854,0.136,-0.0302,0.246,-0.676,-0.148
CGTCCAAGGTCAAAGGCCAGTGAAGAGATGACGG,7.32,5.28,0.422,3.87,0.919,6.01,6.49,6.54,3.55,5.57,3.42,4.02,0.425,0.106,3.37,4.39,0.655,5.25,0.426,5.29
